The source made the active and inactive calls.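 Rule for the calls: active = cell killing with a fitted half-maximal concentration no more than twice the top valid dose used; inconclusive = flat curve with a moderate signal drop, or poor fit; inactive = the rest.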

A short description of this assay: HepG2 cell cytotoxicity, dose response, cytotoxicity control, plate reader, dry powder, set 7 (AID 743313). The following applies: HepG2 viability, ATP luminescence (CellTiter-Glo), 72 h; series mostly up to 26 µM. On the technique in general: ATP-based viability assays read luminescence as a measure of living cells.
Take `Cc1cccc(OCCn2c(=S)[nH]c3ccccc32)c1`: the molecule was called inactive.

As for `Cc1ccc(OCCn2cnc3ccccc32)c(C(C)C)c1`, the outcome was inactive.

With `Fc1cccc(OCCn2c(=S)[nH]c3ccccc32)c1`, the molecule was called inactive.

As to `CC(C)c1ccccc1NCCn1c(=S)[nH]c2ccccc21`, the result was inactive.

For `Cc1ccc(C(C)C)c(OCCn2c(=S)[nH]c3ccc(F)cc32)c1`, the molecule was classed as inactive.

As for `Fc1ccc2[nH]c(=S)n(CCOc3ccccc3)c2c1`, the result was inactive.

`S=c1[nH]c2ccccc2n1CCOc1ccccc1`: the outcome was inactive.

Turning to `Cc1ccc(C(C)C)c(OCCn2c(=S)[nH]c3cccc(C)c32)c1`, the result was inactive.

On to `Cc1cccc(OCCn2c(=S)[nH]c3ccc(C(F)(F)F)cc32)c1`, for which the molecule was classed as inactive.

Take `S=c1[nH]c2ccccc2n1CCOc1ccc(Cl)cc1`: the molecule was classed as inactive.

On to `O=c1[nH]c2ccccc2n1CCOc1ccccc1`, for which the molecule was classed as inactive.

On to `COc1ccc(OCCn2c(=S)[nH]c3ccccc32)cc1`, for which the call was inactive.

On to `COc1ccccc1OCCn1c(=S)[nH]c2ccccc21`, for which the result was inactive.

Consider `Cc1cccc(OCCn2c(=S)[nH]c3cc(F)ccc32)c1`, for which the molecule was classed as inactive.

For the molecule `Cc1ccc(OCCn2c(=S)[nH]c3ccccc32)cc1`, the outcome was inactive.

On to `S=c1[nH]c2ccccc2n1CCOc1ccccc1Cl`, for which the outcome was inactive.

For the molecule `c1ccc(OCCn2cnc3ccccc32)cc1`, the molecule was classed as inactive.

With `Cc1ccc2c(c1)[nH]c(=S)n2CCOc1ccccc1`, the result was inactive.

Consider `Cc1cccc(OCCn2c(=S)[nH]c3ccccc32)c1C`, for which the molecule was classed as inactive.

For the molecule `Cc1ccc(C(C)C)c(OCCn2c(=S)[nH]c3cc(F)ccc32)c1`, the molecule was called inactive.

For the molecule `CC(C)(C)c1ccc(OCCn2cnc3ccccc32)cc1`, the molecule was classed as inactive.

Regarding `S=c1[nH]c2cc(Cl)ccc2n1CCOc1ccccc1`, the call was inactive.

In the case of `COc1cccc(OCCn2c(=S)[nH]c3ccccc32)c1`, the call was inactive.

Take `Cc1ccc(C(C)C)c(OCCn2c(CO)nc3ccccc32)c1`: the result was inactive.

For `Fc1ccc(OCCn2c(=S)[nH]c3ccccc32)cc1`, the result was inactive.

`Cc1ccc(C(C)C)c(OCCn2c(=S)[nH]c3c(F)cccc32)c1`: the result was inactive.

For the origin of these results see PubChem BioAssay AID743313 (Broad Institute, 2014).
